# The list is not random: actives were taken first. Their share in the collection is about 7.4%.
# NPC1 prom act: activates the NPC1 promoter; Huh7 NPC1 promoter luciferase reporter, 24 h; Potency, µM (top dose mostly 9.22 µM), without a hit: top-dose activation, usual class: activators; hit rate 2.4% among 320,000; also: % of control where 0% means no effect; nearly all actives have a fitted effect of over 60% in size
#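 In 1536-well qHTS, Huh7 cells harboring an NPC1 promoter–luciferase construct received compound for 24 h; activation was quantified by luminescence following luciferase reagent addition.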
# ELG1 genotoxic: induces genotoxicity in HEK293T cells with luciferase-tagged ELG1 | HEK293T ELG1-luciferase reporter, luminescence, 16 h | hit rate 1.3% among 330,000 | Potency, µM (titrated, usually from 46 µM), without a hit: at the top dose activity change, positive = activation, actives largely listed as activators; also: % of control where 0% means no effect; nearly all actives have a fitted effect of over 60% in size
#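 ELG1-luciferase HEK293T cells, 2,000/well; compound pinned in; 16 hr, 37 °C, 5% CO2; ONE-Glo, 30 min RT; luminescence on CCD imager.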
# FLuc counter: inhibits or activates purified firefly luciferase, miR-21 counter-screen. P08659. purified FLuc, Km substrates, luminescence inhibition. Potency, µM (top dose mostly 57.5 µM), for inactives: top-dose activity change, negative = inhibition, most hits filed as inhibitors. hit rate 6.9% among 360,000. AID 588342;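 also: plate controls were vehicle for no effect and reference inhibitor for full effect; nearly all actives have a fitted effect of over 55% in size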
# Target sequence (P08659 whole entry, looked up): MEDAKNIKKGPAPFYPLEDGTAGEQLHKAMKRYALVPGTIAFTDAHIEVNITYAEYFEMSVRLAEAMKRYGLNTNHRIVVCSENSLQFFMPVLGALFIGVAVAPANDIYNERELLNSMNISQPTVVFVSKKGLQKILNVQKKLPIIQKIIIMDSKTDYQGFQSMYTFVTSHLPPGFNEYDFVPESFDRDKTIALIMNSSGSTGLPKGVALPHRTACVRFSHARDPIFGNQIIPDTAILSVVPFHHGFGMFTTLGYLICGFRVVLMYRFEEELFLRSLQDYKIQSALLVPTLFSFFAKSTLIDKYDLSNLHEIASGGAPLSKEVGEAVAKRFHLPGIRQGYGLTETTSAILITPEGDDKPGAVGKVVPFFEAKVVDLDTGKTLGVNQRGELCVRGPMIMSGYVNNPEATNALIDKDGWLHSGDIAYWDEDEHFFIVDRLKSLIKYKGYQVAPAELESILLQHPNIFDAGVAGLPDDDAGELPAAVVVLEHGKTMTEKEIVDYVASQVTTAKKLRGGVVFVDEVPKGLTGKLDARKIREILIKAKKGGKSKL
#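 Purified P. pyralis luciferase (10nM final) with 10uM D-luciferin and 10uM ATP (Km levels) in 50mM Tris acetate pH 7.5, 10mM Mg acetate, 0.01% Tween-20, 0.05% BSA; qHTS 6-point titration, ~60 µM downward; luminescence read.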
# SMN2 splice enh: SMN2 splice variant enhancement; Potency, µM (doses to about 46.1 µM), for the others: at the top dose activity change, positive = activation, actives largely listed as activators; hit rate 2.8% among 210,000; HEK293 SMN2-luciferase splicing reporter, luminescence, 30-36 h; AID 1458; also: % of control where 0% means no effect; nearly all actives have a fitted effect of over 55% in size
#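 qHTS luciferase splicing reporter: luminescence rises when SMN2 exon 7 is included in transfected HEK293 cells. Compound exposure lasted 30-36 h at 37C, with 4.5 mM final sodium butyrate as control, followed by a ONE-Glo read.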
# Rab9 prom act: Rab9 promoter activation. Huh7 Rab9 promoter-luciferase reporter, luminescence, 24 h. Potency, µM (doses to about 9.22 µM), inactives show at the top dose activation, negative = inhibition, most hits filed as activators. hit rate 2.8% among 320,000. AID 485297; also: % of control where 0% means no effect; nearly all actives have a fitted effect of over 60% in size
#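 Steps: seed 1500 Huh7 Rab9-luc cells per well, rest 2 h at 37 °C; add compound in DMSO; incubate 24 h; add luciferase reagent, 10 min ambient; read luminescence.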
# Numbers without * were called inactive; ? = inconclusive; . = no result given; [ ] = another dose, or the depositor's remark. Calls follow the shape of the dose curve; as a rule, active = well fitted curve in the direction sought with a large enough effect; inconclusive = small, poorly fitted or top-dose-only effect, or another doubt; inactive = no such curve, though single readings can be large; an effect the other way counts as inactive or inconclusive. Potency is read from the fitted curve at half-maximal effect.
SMILES,NPC1 prom act,ELG1 genotoxic,FLuc counter,SMN2 splice enh,Rab9 prom act
CCOC(=O)/C(C#N)=C/c1cc(C)n(-c2ccccc2)c1C,3.2µM*,0.65µM*,0.54µM*,-73%,0.56µM*
CC(=O)c1ccc(-c2csc(N3CCC(C(N)=O)CC3)n2)cc1,20%,8%,?,.,22%
Cc1ccc(CC(=O)Nc2c(C(=O)N3CCN(c4ccccc4F)CC3)oc3ccccc23)cc1,.,.,2%,.,.
CCCCOC(=O)c1cc2c(cn1)[nH]c1ccccc12,.,.,.,18µM*,.
COc1ccccc1N/N=C(\C#N)C(=N)N1CCOCC1,3%,0%,-6%,?,11%
Cn1nnc2cc(C(=O)Nc3ccc(Cl)cc3)ccc21,?,?,-14%,18%,3.5µM*
O=c1c2oc3ccccc3c2n(Cc2ccccc2F)c(=O)n1Cc1ccccc1,.,.,-2%,.,.
Cc1nnc2c3ccccc3c(-c3cccs3)nn12,-22%,13µM*,0%,11µM*,0%
COc1cccc2c(=O)c3ccoc3n(C)c12,-1%,6%,0%,4%,-1%
CN(C)c1cccc(C(=O)Nc2cccc(F)c2)c1,2.2µM*,?,19µM*,14µM*,2.8µM*
CN1CCCC1CCNc1ccc2c(=O)c3ccccc3oc2c1 (stereo unspecified),?,?,11µM*,.,?
CCc1cnc2c(c1SCc1cc(OC)cc(OC)c1)c(=O)n(C)c(=O)n2C,.,.,5%,.,.
CN(C)S(=O)(=O)N1CCc2ccc(NC(=O)c3ccccc3Cl)cc2C1,15%,4%,11µM*,.,17%
COC(=O)CSc1nc(N)c2c3c(sc2n1)CCCC3,1%,13%,9.5µM*,.,5%
CCCCOC(=O)c1ccc(OC(=O)c2cccnc2)cc1,1%,9%,?,4%,-1%
COc1ccc(NC(=O)COc2ccccc2)c(OC)c1,?,18µM*,19µM*,21%,?
Cc1nnc(NC(=O)c2csc3c2CCCC3)s1,17%,?,?,22%,18%
O=C(CNC(=O)c1cccs1)OCC(=O)c1ccc(Cl)cc1,-3%,0%,-7%,.,-5%
COc1cc(OC)c2c(=O)cc(-c3cccnc3)oc2c1,-3%,?,?,.,1%
Clc1ccc(COn2c(-c3ccccc3)nc3ccccc32)cc1,-8%,-3%,-14%,-9%,-1%
Fc1ccccc1-n1ncc2c1ncn1nc(COc3ccc(Cl)cc3)nc21,.,.,0%,15%,.
Cc1ccc(/C=C/C(=O)c2ccc(O)cc2)cc1,19%,17%,2.1µM*,.,?
COc1ccc(NC(=O)CSc2nc(N)c3cc4c(nc3n2)CCCC4)c(OC)c1,15%,4%,12µM*,9%,2%
Cc1ccc(S(=O)(=O)NCCc2sc3nc(-c4ccccc4)nn3c2C)cc1C,.,.,1%,.,.
CCC1=C2CC[C@H]3C(=O)NC(=O)[C@H]3[C@H]2[C@@]2(Cc3ccccc3)C(=NCc3ccccc3)OC(=O)N2C1=O,.,.,.,-15%,.
SMILES,NPC1 prom act,ELG1 genotoxic,FLuc counter,SMN2 splice enh,Rab9 prom act
CC(C)(C)C(=O)OC/C(N)=N/OC(=O)c1ccc(Cl)cc1,-5%,2%,?,.,-1%
O=C(c1nc(-c2ccc(Cl)cc2)n2c1CCCCC2)N1CCN(c2ccccc2F)CC1,.,.,-13%,.,.
CCn1cnc2cc(NCc3ccc(C)cc3)ccc21,2.8µM*,8.2µM*,15µM*,13µM*,4µM*
O=C(CSc1nnc(NC(=O)c2ccccc2)s1)NCC1CCCO1 (stereo unspecified),3.5µM*,?,4.3µM*,.,2.8µM*
N#Cc1c(N2C(=O)c3ccc(C(=O)O)cc3C2=O)sc2c1CCCC2,0%,0%,?,.,0%
C/C(=N\NC(=O)c1ccc(O)cc1)c1cccc(NC(=O)c2ccccc2C)c1,0%,7%,2.7µM*,.,?
Nc1ccc2nc(COc3ccccc3)[nH]c2c1,1%,7%,?,.,15%
COc1ccc(C2CC2C(=O)c2ccccn2)cc1 (stereo unspecified),?,6%,17µM*,12%,?

# Screening results as filed in PubChem.
